Tests used:
Conditions in all cases: concentration: 1 μM, replicates: in singlicate; n = 1
TAOK2 = system: TAOK2
TAOK3 = system: TAOK3
TBK1 = system: TBK1
TEC = system: TEC
TESK1 = system: TESK1
TGFBR1 = system: TGFBR1
TGFBR2 = system: TGFBR2
TIE1 = system: TIE1
TIE2 = system: T1, TIE2
T1 construct: gene TEK

TLK1 = system: TLK1
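Note: KINOMEscan kinase panel screen.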

Row | SMILES | %Inh (TAOK2) [%] | %Inh (TAOK3) [%] | %Inh (TBK1) [%] | %Inh (TEC) [%] | %Inh (TESK1) [%] | %Inh (TGFBR1) [%] | %Inh (TGFBR2) [%] | %Inh (TIE1) [%] | %Inh (TIE2) [%] | %Inh (TLK1) [%]
1 | COCCNC(=O)c1ccc(-c2cc(C(=O)NC3CC3)cc(F)c2C)cc1 [GW868318] | 16 | 32 | 34 | 11 | 26 | 0 | 6 | 17 | 17 | 14
2 | Cc1ccc(C(=O)NCC(N)=O)cc1-n1c(C)cc(OCc2ccc(F)cc2F)c(Br)c1=O | 7 | 0 | 36 | 13 | 31 | 36 | 26 | 0 | 0 | 0
3 | O=c1cc(N2CCOCC2)nc2n(Cc3cccc4ccccc34)ccn12 [GSK2333389] | 0 | 0 | 0 | 0 | 0 | 17 | 1 | 11 | 0 | 0
4 | CCc1ccnc(/C=C/c2n[nH]c3cc(Sc4ccccc4C(=O)NC)ccc23)c1 | 100 | 0 | 0 | 3 | 8 | 0 | 0 | 48 | 8 | 0
5 | CC(C)(C)n1cnc2c(N)ncnc21 [SKF-97359] | 0 | 0 | 19 | 0 | 0 | 30 | 0 | 0 | 17 | 67
